PubChem BioAssay AID651610 (Broad Institute, 2012)
Out of some 360,000 compounds screened, about 3,900 (1.1%) were called active. The sample holds actives, similar compounds and a random draw of the others, so the mix is not that of the screen.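 The calls were made as follows: active = mean replicate inhibition score of at least 50 and every replicate individually at or above 50; inconclusive = only one of the two criteria met; inactive = mean below 50 and not all replicates reaching 50.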

experiment: inhibitors of HIV-1 Env-driven cell-cell fusion, primary screen, HeLa-JRFL effector, CEM21 target cells, luciferase (AID 651610); settings: active compounds read high; at 16.7 µM unless noted;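 also: 0% = plate neutral controls and 100% = maraviroc near 300 nM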

| Compound | inhibition |
| --- | --- |
| CCN(CC)CCN(C(=O)c1cc(Cl)sc1Cl)c1nc2cc3c(cc2s1)OCO3 | 71.9% [at 12.3 µM] (active) |
| C[C@H](CO)N1C[C@H](C)[C@@H](CN(C)S(=O)(=O)c2cccs2)OCc2ccccc2-c2ccccc2C1=O | 3.13% (inactive) |
| Cn1cccc1Cc1nnc(SCC(=O)NCCc2ccccc2)n1-c1ccc(F)cc1 | 16% [at 12.3 µM] (inactive) |
| O=C(N[C@@H]1C=C[C@H](CC(=O)N2CCCCC2)O[C@H]1CO)c1cccc(F)c1 | 2.78% (inactive) |
| CO[C@@H]1CN(C)C(=O)c2ccc(NC(=O)c3ccc(F)cc3)cc2OC[C@H](C)NC[C@@H]1C | -0.21% (inactive) |
| CCOC(=O)[C@@H]1[C@H]2COc3ccc(Br)cc3[C@H]2N2C(=O)N(c3ccc(C)cc3)C(=O)[C@@]12C | -52.6% [at 12.3 µM] (inactive) |
| CCOc1ccc(NC(=O)CC2C(=O)N(c3ccccc3)C(=O)N2CCOC)cc1 (centres undefined) | -3.16% [at 12.3 µM] (inactive) |
| CO[C@@H]1CN(C)C(=O)c2cc(NC(=O)c3ccc(F)cc3)ccc2OC[C@H](C)NC[C@@H]1C | -6.15% (inactive) |
| Cc1ccc(-n2c(N)c(C(=O)N3CCOCC3)sc2=S)c(C)c1 | 24.4% [at 12.3 µM] (inactive) |
| COc1ccc(S(=O)(=O)N(C)C[C@@H]2Oc3ccc(NC(=O)Nc4c(C)noc4C)cc3C(=O)N([C@H](C)CO)C[C@@H]2C)cc1 | -131% [at 12.3 µM] (inactive) |
| COc1ccc(NC(=O)Nc2ccc3c(c2)C(=O)N([C@H](C)CO)C[C@H](C)[C@@H](CN(C)Cc2ccc(C(=O)O)cc2)OCCCC[C@H](C)O3)cc1 | -1.91% (inactive) |
| C[C@H](NC(=O)C[C@H]1CC[C@H]2[C@@H](COC[C@H](O)CN2C(=O)Nc2cccc(Cl)c2)O1)c1ccccc1 | -9.13% (inactive) |
| CCN1C(=O)[C@@H]2[C@@H](c3ccc(-c4ccccc4)cc3)N3CCCC[C@@]3(C(=O)OC)[C@@H]2C1=O | -3.15% [at 12.3 µM] (inactive) |
| COc1ccc([N+](=O)[O-])cc1N(CC(O)CN(CC(C)C)CC(C)C)S(=O)(=O)c1ccc(C)cc1 (centres undefined) | -12.9% [at 12.3 µM] (inactive) |
| C[C@@H]1CCCCO[C@H](CN(C)S(=O)(=O)c2cccs2)[C@H](C)CN([C@H](C)CO)C(=O)c2cc(NC(=O)c3ccccc3)ccc2O1 | 21.5% (inactive) |
| C[C@H]1CN([C@@H](C)CO)C(=O)c2cc(-c3cccnc3)cnc2O[C@@H]1CN(C)C(=O)C1CC1 | 1.19% (inactive) |
| COc1ccc(S(=O)(=O)N(C)C[C@@H]2OCCCC[C@@H](C)Oc3ccc(NS(=O)(=O)c4ccccc4)cc3C(=O)N([C@@H](C)CO)C[C@H]2C)cc1 | -2.53% (inactive) |
| CCNC(=O)c1cc2c(c(-c3cccc(C4=CCCC4)c3)n1)[C@H](CCO)N([S@@](=O)C(C)(C)C)C2 | -0.132% (inactive) |
| O=C(CN1C(=O)c2ccccc2S1(=O)=O)N1CCc2ccccc21 | 63.8% [at 12.3 µM] (active) |
| c1ccc(CNc2ncnc3[nH]ncc23)cc1 | 27.4% [at 12.3 µM] (inactive) |
| O=C(Nc1cccn(Cc2c(Cl)cccc2Cl)c1=O)c1ccc(Cl)cc1 | 76.4% [at 12.3 µM] (active) |
| COc1ccc(S(=O)(=O)N(C)C[C@@H]2OCCCC[C@H](C)Oc3ccc(NC(=O)NC4CCCCC4)cc3C(=O)N([C@H](C)CO)C[C@H]2C)cc1 | 20.2% (inactive) |

| Compound | inhibition |
| --- | --- |
| C[C@H]1CN([C@@H](C)CO)C(=O)Cc2cc(NC(=O)C3CC3)ccc2O[C@@H]1CN(C)S(=O)(=O)c1cccs1 | -4.09% (inactive) |
| C[C@@H]1CN([C@H](C)CO)C(=O)c2cc(NC(=O)Nc3ccc4c(c3)OCO4)ccc2O[C@H]1CN(C)C(=O)Nc1ccccc1 | 7.58% (inactive) |
| COc1cncc(-c2cnc3sc(NCCc4ccccn4)nn23)c1 | 61.5% [at 12.3 µM] (active) |
| CC(C)NC(=O)Nc1ccc2c(c1)C(=O)N([C@@H](C)CO)C[C@H](C)[C@H](CN(C)S(=O)(=O)c1cccs1)O2 | -7.33% (inactive) |
| C[C@H](CO)N1C[C@H](C)[C@@H](CN(C)C(=O)Nc2ccc(F)cc2)OCCCC[C@H](C)Oc2ccc(NC(=O)c3ccncc3)cc2C1=O | -27.7% (inactive) |
| O=C(C[C@H]1C[C@H]2c3cc(NC(=O)c4ccc5c(c4)OCO5)ccc3O[C@H]2[C@@H](CO)O1)NCc1cccc(F)c1 | -9.68% (inactive) |
| C/C=C/c1ccc([C@@H]2[C@@H](CO)N(C(=O)CN(C)C)C23CN(C(=O)C2CCCC2)C3)cc1 | 25.3% (inactive) |
| O=C1/C(=C\c2ccc([N+](=O)[O-])cc2)CS(=O)(=O)C/C1=C/c1ccc([N+](=O)[O-])cc1 | 85.4% [at 12.3 µM] (active) |
| Nc1nc2n(n1)C(c1ccco1)CC(c1ccc(Cl)c(Cl)c1)N2 (centres undefined) | -24.3% [at 12.3 µM] (inactive) |
| COc1ccc([Si](C)(C)[C@@H]2[C@@H](CCO)O[C@]3(C(=O)N(Cc4cccc(N5CCCCC5=O)c4)c4ccccc43)[C@H]2C)cc1 | -10.1% (inactive) |
| Cn1c(SCc2ccc(F)cc2)nnc1-c1ccncc1 | 8.23% [at 12.3 µM] (inactive) |
| C[C@@H]1CN([C@H](C)CO)C(=O)c2c(c3ccccc3n2C)-c2ccccc2CO[C@H]1CN(C)C(=O)[C@@H](Cc1ccccc1)N(C)C | -56.3% (inactive) |
| COc1ccc(N2C(=O)C(CC(=O)Nc3ccccc3)N(Cc3ccc(OC)c(OC)c3)C2=O)cc1 (centres undefined) | 56.7% [at 12.3 µM] (active) |
| C[C@@H]1CCCCO[C@H](CN(C)C)[C@H](C)CN([C@@H](C)CO)C(=O)c2cc(NS(=O)(=O)c3ccccc3)ccc2O1 | 19.2% (inactive) |
| C[C@@H]1CN([C@H](C)CO)C(=O)Cc2cc(NC(=O)Cn3cnnn3)ccc2O[C@H]1CN(C)Cc1ccc(C(F)(F)F)cc1 | 3.54% (inactive) |
| COc1ccc(S(=O)(=O)N(C)C[C@@H]2OCCCC[C@H](C)Oc3ccc(NC(=O)NC(C)C)cc3C(=O)N([C@@H](C)CO)C[C@@H]2C)cc1 | 8.34% (inactive) |
| COc1cccc(-c2cnc3c(c2)C(=O)N([C@H](C)CO)C[C@H](C)[C@H](CN(C)C(=O)NC(C)C)O3)c1 | 7.31% (inactive) |
| CS(=O)(=O)Nc1ccc2c(c1)[C@H]1C[C@H](CC(=O)NCc3ccc(Cl)cc3)O[C@@H](CO)[C@H]1O2 | -3.71% (inactive) |
| COc1ccccc1C(=O)NC(CCSC)C(=O)N1CCN(C(C)=O)CC1 (centres undefined) | -8.21% [at 12.3 µM] (inactive) |
| Cc1ccc(-c2nc3ccc(Cl)cn3c2Cc2ccccc2)cc1 | -27% [at 12.3 µM] (inactive) |
| C[C@@H]1CN([C@H](C)CO)C(=O)c2ccccc2-c2ccccc2CO[C@H]1CN(C)S(=O)(=O)c1ccsc1 | 15.4% (inactive) |
| Clc1ccc(C2CC(c3cccs3)n3ncnc3N2)cc1Cl (centres undefined) | 91.8% [at 12.3 µM] (active) |

| Compound | inhibition |
| --- | --- |
| CCN(CC)C(=O)C1=C(C)N(Cc2ccccc2)C(=O)C(CC(=O)NC(c2ccccc2)c2ccccc2)C1 (centres undefined) | -23.1% [at 12.3 µM] (inactive) |
| CNC(=O)c1ccsc1NC(=O)c1ccc(S(=O)(=O)N2CCOCC2)cc1 | -27.2% [at 12.3 µM] (inactive) |
| CCN(CC)CCN(C(=O)c1ccc(N2C(=O)CCC2=O)cc1)c1nc2cc3c(cc2s1)OCO3 | 13.5% [at 12.3 µM] (inactive) |
| O=C(COc1ccccc1[N+](=O)[O-])N/N=C/c1ccc[nH]1 | -18.2% [at 12.3 µM] (inactive) |
| N#Cc1ccc(C(c2nnnn2CCc2ccccc2)N2CCCCCC2)cc1 (centres undefined) | 90.5% [at 12.3 µM] (active) |
| CN(C)CCCNC(=O)C[C@@H]1C=C[C@H](NC(=O)Cc2cccnc2)[C@H](CO)O1 | 12.3% (inactive) |
| O=C(COC(=O)COc1cc(Cl)c(Cl)cc1Cl)NC1CC1 | 1.57% [at 12.3 µM] (inactive) |
| O=C(Nc1ccc(N2CCN(C(=O)c3ccccc3)CC2)c(Cl)c1)c1cccnc1 | 86.4% [at 12.3 µM] (active) |
| Cc1cc(S(=O)(=O)Nc2ccc(C(=O)NCC(c3ccco3)N3CCCC3)cc2)ccc1F (centres undefined) | 57.1% [at 12.3 µM] (active) |
| C[C@@H](NC(=O)C[C@@H]1CC[C@@H](NC(=O)C2CCOCC2)[C@@H](CO)O1)c1ccccc1 | -27.6% (inactive) |
| CN(CC(=O)NCc1cccnc1)S(=O)(=O)c1cc(Cl)ccc1Cl | 2.11% [at 12.3 µM] (inactive) |
| CCCCCCCCN1C(=O)[C@@H](CC(=O)NCc2ccccc2)C[C@@]2(C(=O)OC)C1=C[C@H](C(C)(C)C)O[C@@H]2C | 64.7% [at 12.3 µM] (active) |
| CCOC(=O)C1=C(CN2CCc3ccccc32)NC(=O)NC1c1ccc(Cl)cc1 (centres undefined) | 58% [at 12.3 µM] (active) |
| COc1ccc(CCNc2ncnc3nc[nH]c23)cc1OC | 18% [at 12.3 µM] (inactive) |
| CCCCC1(C(=O)OCC)NC(c2ccc(O)cc2)C2C(=O)N(c3ccccc3)C(=O)C21 (centres undefined) | 2.85% [at 12.3 µM] (inactive) |
| CSc1ccc(CN2CCC2(C)C(=O)NCc2ccccc2Br)cc1 (centres undefined) | 26.2% [at 12.3 µM] (inactive) |
| O=C(c1ccc(S(=O)(=O)N2CCCC2)cc1)N1CCN(c2ccccc2F)CC1 | -21.7% [at 12.3 µM] (inactive) |
| Cn1c(=O)c2c(nc(NCCNC(=O)c3ccco3)n2Cc2ccccc2F)n(C)c1=O | 0.989% [at 12.3 µM] (inactive) |
| Cc1ccc(-c2noc(CSc3nnc(-c4cccs4)n3C)n2)cc1 | 19.8% [at 12.3 µM] (inactive) |
| FC(F)(F)c1ccc(-n2cn[nH]c2=S)cc1 | 2.89% [at 12.3 µM] (inactive) |
